In PubChem BioAssay (NCI):
Several values for one entry are separate records, joined by “and”; a condition that tells them apart may be missing. Equal values may be shown once. This is part of a sample that, as a whole, favours compounds with a hit. Of some 83,000 tested, about 20% had one in any assay.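 Results are percent growth after 48 hours of single-concentration exposure. 100 means growth as in untreated cells, lower positive values show inhibition; negative values down to -100 show cell death.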 Unmarked numbers belong to inactive results. Activity calls are given as the source filed them. The calls were made as follows: active = growth percent below 10; inactive = the rest.

System: MDA-MB-468 breast
Experiment: NCI-60 one-dose screen, 48 h (100 = growth as untreated, 0 = no growth, -100 = all killed)
Settings: 10 µM unless noted

Compound | growth
COc1ccc(/C=C/C(=O)c2nnn(-c3ccc(C(=O)O)cc3)c2C)cc1OC | 84.6%
COc1ccc(CCN2CC=Cn3c2nc2ccccc2c3=O)cc1 | -0.686% (active)
CC(O)C(N)=O (stereo not given) | 107%
O=C1C(Cl)=C(Nc2ccc3c(c2NC2=C(Cl)C(=O)c4ccccc4C2=O)C(=O)c2ccccc2C3=O)C(=O)c2ccccc21 | 5.98% (active)
COc1cc(-c2c3c(cn2S(=O)(=O)c2ccccc2)-c2nc(N)sc2CC3)cc(OC)c1OC | 23.4%
OC(c1ccc(Cl)cc1)(c1ccc(Cl)cc1)C(O)(c1ccc(Cl)cc1)c1ccc(Cl)cc1 | 12.6%
Cc1ccc(-c2nc(N3CCN(CC(=O)Nc4ccc(Cl)cc4)CC3)c3ccccc3n2)cc1 | 93.3%
CCCCCCC1(/C=N/NC(N)=O)NC(=O)NC1=O (stereo not given) | 92.1%
COc1cc(-c2nc(N=Nc3c(O)[nH]c4ccc(Br)cc34)[nH]c(=O)c2C#N)cc(OC)c1OC | 103%
NC1CCC(Nc2nc(NCc3ccc(-c4ccco4)nc3)c3ncn(C4CCCC4)c3n2)CC1 (stereo not given) | -54.3% (active)
C=C(C)[C@@H]1CC[C@]2(C)[C@H](CC=C3[C@@H]4CC(C)(C)CC[C@]4(CO)CC[C@]32C)[C@@]1(C)CCCN | -56.3% (active)
CCCCOC1NC(=O)NC(=O)C1(F)C(=O)OCC (stereo not given) | 93.8% and 101%
CC1(/C=N/NC(N)=S)NC(=O)NC1=O (stereo not given) | 102%
N=C(N)c1ccc(-c2ccc(-c3ccc4ccccc4c3)s2)cc1 | 101%
O=c1c2cc(F)ccc2sc2c(NCCCNCCO)nc3ccc(F)cc3c12 | 39.7%
Brc1ccc2[nH]cc(-c3cncn3CCc3ccccc3)c2c1 | 17.2%
O=C(CSc1nc2ccc([N+](=O)[O-])cc2[nH]1)Nc1cccc([N+](=O)[O-])c1 | -1.47% (active)
COc1cc2nc(-c3ccc(C(F)(F)F)cc3)cc(OCCCN3CCCC3)c2cc1OC | 43.8%
Cc1c(-c2ccc(C3CCCCC3)cc2)nc2ccc(F)cc2c1C(=O)O | 74.4%
O=C1/C(=C/c2ccccc2)COc2ccc(O)cc21 | 87.8%

Compound | growth
O=S(=O)(NCCCNc1cc(-c2cn(-c3ccccc3)nc2-c2cccc(O)c2)ccn1)c1cccc(F)c1 | 7.62% (active)
CC1=CC(C)(C)NC(=S)N1c1ccc(Cl)cc1 | 97.6% and 105%
COc1ccc(C(=S)N2CCN(c3cccc(Cl)c3)CC2)cc1 | 88.4%
Cn1cc(-c2csc(-c3cn(CCCN4CCCCC4)c4ccccc34)n2)c2cccnc21 | 99.8%
Cc1ccc(NCCN(C)CC(C)O)c2c(=O)c3ccc(Cl)cc3sc12 (stereo not given) | -2.72% (active)
COc1ccc(Cn2cc3c(c2-c2ccc(OC)cc2)CCc2cnoc2-3)cc1 | -7.25% (active)
CC(=O)OC[C@]12CC[C@H]3[C@@H](C[C@H]4O[C@]45CC=CC(=O)[C@]35C)[C@]1(O)CC[C@@]2(O)[C@@](C)(O)C1CC(C)=C(C)C(=O)O1 (stereo not given in full) | -52.8% (active)
O=C1CC(=O)N(C(=O)c2nn(-c3ccc(Cl)cc3)cc2O)N1 | 62.4%
Cc1cc(C)c2c(n1)sc1c(Nc3ccc(Cl)cc3Cl)ncnc12 | 16.9%
Oc1ccc(CN2CCC(N3CCCCC3)CC2)c2cccnc12 | 23.9%
COc1ccc(OC)c(/C=C2\Oc3cc(O)ccc3C2=O)c1 | 102%
CCCN1C=C/C(=C\C(=O)n2ccc3ccccc32)c2ccccc21 | 7.36% (active)
O=C(Nc1cccc2c(O)c(N=Nc3ccc(S(=O)(=O)Nc4nccs4)cc3)cc(N=Nc3ccc(S(=O)(=O)Nc4nccs4)cc3)c12)C(Cl)Cl | 7.35% (active)
CSc1nc2c(c(=O)[nH]1)C(c1ccc(C)cc1)C=C(C(=O)O)N2 (stereo not given) | 114%
Cc1c(O)ccc(SC#N)c1C | 112%
Cc1ccc(Cn2cc(COc3ccc4c5ccnc(C)c5n(CCCc5ccccc5)c4c3)nn2)cc1 | 99%
CC(=O)Nc1ccc(S(=O)(=O)NC2CCCCC2)cc1 | 93.9%
Clc1cc(Cl)cc(-c2cnc3nonc3n2)c1 | 82%
O=C(Nc1ccc(N=Nc2ccccc2)cc1)c1cccc2ccccc12 | 41.9%
CCOC(=O)CC(=O)c1c(C)cc(C)cc1C | 98.6%
